# Source: PubChem BioAssay (NCATS)
# The list shows a part of the results. Where a call stands in place of a potency, no number is given. Results filed as inconclusive are left out. The source made the active and inactive calls. Calls follow the shape of the full dose curve.
# Molecular target: Furin (Homo sapiens) (UniProt P09958)
# Assay: Selectivity profile for inhibitors of NSP2Pro chikungunya virus (CHIKV): Human furin counterscreen (AID 1964102)
# Conditions: Recombinant human furin enzymatic counterscreen, fluorogenic substrate; series mostly up to 50.6 µM
# Source text: PI: Natalia J. Martinez Ph.D.
# National Center for Advancing Translational Sciences (NCATS),
# National Institute of Health (NIH), Rockville, Maryland
# Chikungunya virus (CHIKV) is a mosquito-borne RNA virus that has emerged as one of the most important global arboviral threats in the last decade. Although the first CHIKV vaccine has recently been FDA approved for use in healthy adults at increased risk, to date, there are no available antiviral drugs for CHIKV infection. CHIKV nsP2 protease plays a crucial role in the processing of the viral polypeptide precursor to release enzymes required for viral replication, thus making it a promising drug target for antiviral discovery. Here, we established a high-throughput pipeline to identify small molecule inhibitors of nsP2 proteolytic activity. The pipeline is composed of a suite of 1,536-well in vitro assays to support quantitative high-throughput (qHTS) screening campaigns. Specifically, we developed a fluorescence resonance energy transfer (FRET)-based assay using a fluorogenic peptide substrate encompassing an endogenous cleavage site and purified recombinant protease domain (nsP2pro). Using this assay, we interrogated ~37,000 small molecules, including those in drug repurposing libraries as well as chemically diverse and medicinal chemistry-friendly compounds. Hits were selected for follow-up validation against full-length nsP2 and an additional peptide. FRET-based 1,536-well assays for papain, hepatitis C virus NS3-4A, and human furin proteases were implemented to characterize compound selectivity. […] Novel compounds were identified to be potential nsP2 inhibitors and molecular docking analyses were performed to explain the binding mode of selected hits. In vitro antiviral activity was evaluated for a subset of compounds using a high-throughput CHIKV infection assay. To our knowledge, the pipeline presented here is unprecedented for CHIKV antiviral discovery research.
# PROTOCOL TABLE (as described by Inglese J, Shamu CE and Guy RK. 2007)
# SEQUENCE No. (e.g., 1, 2, 3, etc.); […] (e.g., Cells, Incubation, Reagent, etc.); VALUE; DESCRIPTION.
# 1; Enzyme; 2 uL; 1,536-well solid-bottom, black plate (Greiner Bio One).
# 2; Compounds; 20 nL; Echo 655 acoustic dispenser (Beckman Coulter).
# 3; Incubation; 15 min; room temperature in the dark.
# 4: Reagent; 2 uL; pERTKR-AMC.
# 5; Detection; Fluorescence; time 0, Viewlux microplate reader (PerkinElmer) 355 nm excitation, 460 nm emission
# 6; Incubation; 15 min; room temperature
# 7; Detection; Fluorescence; time 15; ViewLux microplate reader (PerkinElmer), 355 nm excitation, 460 nm emission.
# NOTES (numbers refer to sequence numbers above).
# 1. Two micro-liter of furin enzyme solution (40 nM final concentration) in assay buffer (20 mM Tris-HCl pH 8.0, 150 mM NaCl, with 0.01% Tween 20) were dispensed into a 1,536-well solid-bottom black plate (Greiner Bio One) using the Kalypsys Pintool Station.
# 2. Twenty nano-liter of compounds, positive control Aprotinin (50 uM final concentration), or neutral control DMSO were transferred to the assay plates. Compounds in counterscreen assays were tested at 11 concentrations, 1:3 dilution points from 25 uM to 0.42 nM.
# 3. The assay plates were incubated in the dark for 15 min.
# 4. After incubation, 2 uL of 0.625 uM pERTKR-AMC substrate in assay buffer for the Furin assay was added using the Kalypsys Pintool Station.
# 5-7. Plates were immediately read at time 0 then covered with stainless steel gasket lids and incubated for 15 min at room temperature in the dark. Fluorescence intensity in the assay plates were again read after incubation using the ViewLux imager equipped with AMC fluorescence optics. The change in fluorescence intensity over the 15-min reaction period was normalized against DMSO and inhibitor controls as described below.
# Inglese J, Shamu CE and Guy RK, Reporting data from high throughput screening of small molecule libraries, Nature Chemical Biology, 2007, 3(8): 438-441. doi.org/10.1038/nchembio0807-438.
# Potency is read from the fitted curve at half-maximal effect.
# Chain of Furin (Homo sapiens) (P09958 whole entry, looked up): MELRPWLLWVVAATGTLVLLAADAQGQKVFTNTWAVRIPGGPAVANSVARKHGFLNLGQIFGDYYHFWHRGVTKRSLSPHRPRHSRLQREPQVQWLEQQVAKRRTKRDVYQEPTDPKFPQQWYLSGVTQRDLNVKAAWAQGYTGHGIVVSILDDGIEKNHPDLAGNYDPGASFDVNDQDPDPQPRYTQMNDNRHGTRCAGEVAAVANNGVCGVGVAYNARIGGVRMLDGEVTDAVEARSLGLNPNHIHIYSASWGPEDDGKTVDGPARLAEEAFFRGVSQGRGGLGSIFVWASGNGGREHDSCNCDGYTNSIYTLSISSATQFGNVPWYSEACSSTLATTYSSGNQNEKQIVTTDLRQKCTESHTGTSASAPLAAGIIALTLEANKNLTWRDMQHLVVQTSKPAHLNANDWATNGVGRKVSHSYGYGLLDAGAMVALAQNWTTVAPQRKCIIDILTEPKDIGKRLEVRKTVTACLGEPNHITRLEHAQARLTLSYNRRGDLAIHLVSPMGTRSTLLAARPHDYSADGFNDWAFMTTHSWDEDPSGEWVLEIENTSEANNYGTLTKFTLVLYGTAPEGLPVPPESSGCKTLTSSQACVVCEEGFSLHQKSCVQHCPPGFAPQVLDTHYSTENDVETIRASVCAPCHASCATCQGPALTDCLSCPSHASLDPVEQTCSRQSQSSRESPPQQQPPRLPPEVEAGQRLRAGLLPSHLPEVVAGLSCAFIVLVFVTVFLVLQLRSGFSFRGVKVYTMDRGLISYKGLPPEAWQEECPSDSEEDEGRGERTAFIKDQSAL
row,Compound,Potency
1,CC1=C(/C=C/C(C)=C/C=C/C(C)=C/C=C/C=C(C)/C=C/C=C(C)/C=C/C2=C(C)CCCC2(C)C)C(C)(C)CCC1,inactive
2,CO[C@]1(NC(=O)CSC(F)F)C(=O)N2C(C(=O)O)=C(CSc3nnnn3CCO)CO[C@H]21,inactive
3,C[C@@H]1[C@H](O)[C@@H]2OC(=O)C3=C2[C@H](CCC3)[C@@]12C[C@@H](c1ccoc1)OC2=O,inactive
4,C=CC(=O)c1ccc2ccccc2c1,inactive
5,C[C@@H]1C[C@@H](O)[C@@]23CO[C@]2(CO)C[C@@H](O)CC3[C@@]12CC(c1ccoc1)OC2=O (stereo partly drawn),inactive
6,CCOc1ccc(NC(=O)c2c(NC(=O)Cc3ccccc3)sc3c2CCC(C)C3)cc1 (stereo not drawn),inactive
7,O=C(O)c1cccc(-n2[nH]c(-c3ccccc3)cc2=O)c1,inactive
8,CCOc1ccc(N(Cc2ccccc2)C(=O)c2nc(S(C)(=O)=O)ncc2Cl)cc1,inactive
9,Oc1ccc(OC2CCCCO2)cc1 (stereo not drawn),inactive
10,CCc1ccccc1NC(=O)c1cnn(-c2ccc(F)cc2)c1C1CCNCC1,inactive
11,CCC(C)C(=O)OC1C(C)C2(O)C(C=C(CO)CC3(O)C(=O)C(C)=CC32)C2C(C)(C)C12OC(=O)C(C)C (stereo not drawn),inactive
12,CCOc1ccc(NC(=O)c2c(NC(=O)Cc3ccccc3)sc3c2CCCCC3)cc1,inactive
13,COC([CH2][Hg])CNC(=O)c1ccccc1OCC(=O)O (stereo not drawn),2060 nM (active)
14,C[C@@H]1O[C@@H](O[C@@H]2[C@@H](O)[C@H](OCCc3ccc(O)c(O)c3)O[C@H](CO[C@@H]3O[C@H](CO)[C@@H](O)[C@H](O)[C@H]3O)[C@H]2OC(=O)/C=C/c2ccc(O)c(O)c2)[C@H](O)[C@H](O)[C@H]1O,inactive
15,Cc1c(S(=O)(=O)O)oc2c1C(=O)C(=O)c1c-2ccc2c1CCCC2(C)C,inactive
16,C=Cc1c(C)c2cc3nc(cc4[nH]c(cc5nc(cc1[nH]2)C(C)=C5CCC(=O)O)c(CCC(=O)OC)c4C)[C@@]1(C)C3=CC=C(C(=O)OC)[C@H]1C(=O)OC,inactive
17,N#CSc1cc(SC#N)c(N)nc1N,inactive
18,CC(=O)N[C@@H](C(=O)O[C@H]1CCC(C)(C)[C@@H]2CCC3=C(COC3=O)[C@@]12C)C(C)C,inactive
